A selection: hits, their analogues and other compounds. The true share with any hit is near 19%.
ELG1 DNA repair: qHTS screen for small molecules that inhibit ELG1-dependent DNA repair in human embryonic kidney (HEK293T) cells expressing luciferase-tagged ELG1 | HEK293T ELG1-luciferase reporter, luminescence, 16 h; DNA damage induced by 5-fluorouridine | Potency, µM (doses to about 46.1 µM), for inactives: at the top dose activity change, negative = inhibition, actives largely listed as inhibitors | 330,000 tested, 2.3% active; note: potency is the fitted concentration of half-maximal effect; nearly all actives have a fitted effect of over 55% in size
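DMSO vehicle served as the neutral condition. Each well held 2,000 cells given 5-fluorouridine plus compound; after 16 hr at 37 °C/5% CO2, ONE-Glo was added and luciferase measured 30 min later.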
HT1080 IDH1KD tx: qHTS for induction of synthetic lethality in tumor cells producing 2HG: qHTS for the HT-1080-IDH1KD cell line. HT-1080 IDH1 knockdown viability, ATP luminescence, 48 h. Potency, µM (titrated, usually from 46.1 µM), without a hit: at the highest dose activity, negative = toxicity, usual class: cytotoxic. 360,000 tested, 2% active. AID 686971, 2013;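 note: potency is the fitted concentration of half-maximal effect; 0% = DMSO wells and -100% = cell-free medium wells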
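IDH1KD HT-1080 cells, 750/well, RPMI + 5% FBS; compound pinned after 2 h settling; 48 h, 37 °C; CellTiter-Glo luminescence; % activity normalised to DMSO and no-cell wells; curves fitted, classed by r2 and efficacy.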
HT1080-NT tox: qHTS for induction of synthetic lethality in tumor cells producing 2HG: qHTS for the HT-1080-NT fibrosarcoma cell line; AID 686970, 2013; 360,000 tested, 1.6% active; Potency, µM (top dose mostly 46.1 µM), without a hit: top-dose activity, negative = less viability, actives largely listed as cytotoxic; HT-1080-NT fibrosarcoma viability, CellTiter-Glo ATP luminescence, 48 h;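 note: NT is the 2HG producing partner of a matched IDH1 knockdown line; potency is the fitted concentration of half-maximal effect; 0% = DMSO-treated cells and -100% = media-only wells without cells; nearly all actives have a fitted effect of over 55% in size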
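HT-1080-NT fibrosarcoma cells (2HG-overproducing), 750 cells/well in RPMI with 5% FBS, dosed after 2 h and incubated 48 h at 37C. CellTiter-Glo luminescence normalized to DMSO and no-cell wells; concentration-response curves fitted and classed.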
TDP1 cell noCPT: qHTS for Inhibitors of human tyrosyl-DNA phosphodiesterase 1 (TDP1): qHTS in cells in absence of CPT; 420,000 tested, 15% active; Potency, µM (series often up to 46.2 µM), without a hit: top-dose activity change, negative = growth inhibition, hits mostly inhibitors; DT40 Tdp1-/- hTDP1 cells, no CPT, ATP luminescence, 48 h; note: potency is the fitted concentration of half-maximal effect; nearly all actives have a fitted effect of over 55% in size
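Seeded 400 DT40-hTDP1 cells/well (vehicle DMSO, no 20 nM CPT); pinned compounds; ≥48 hr at 37 °C; CellTiter-Glo luminescence as viability measure.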
TDP1 cell CPT: qHTS for Inhibitors of human tyrosyl-DNA phosphodiesterase 1 (TDP1): qHTS in cells in presence of CPT. chicken DT40 Tdp1-/-;hTDP1 cells + 20 nM CPT, ATP luminescence, 48 h. Potency, µM (series often up to 46.2 µM), for inactives: at the top dose activity change, negative = growth inhibition, hits mostly inhibitors. 420,000 tested, 12% active. AID 686979, 2013; note: potency is the fitted concentration of half-maximal effect; nearly all actives have a fitted effect of over 55% in size
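Chicken DT40 Tdp1-/- cells complemented with human TDP1, 400 cells/well, exposed to compounds plus 20 nM camptothecin for at least 48 h at 37 C; viability read as ATP content by CellTiter-Glo luminescence.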
IL1B secr inh: qHTS for Inhibitors of Inflammasome Signaling: IL-1-beta AlphaLISA Primary Screen; AID 743279, 2014; 360,000 tested, 4.7% active; activity change, % at 57.5 µM; THP-1 LPS/ATP IL-1B secretion, AlphaLISA, 16 h; active compounds read low; in the data active = activity change below about -50%; inconclusive = mostly about -30% to -49%
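Secreted IL-1B measured by AlphaLISA bead assay after 16 h compound exposure of THP-1 cells; compounds (final up to 57.5 uM) added 1 h before LPS (250 ng/mL) and ATP (1.25 mM) stimulation; lower signal means less secretion.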
An asterisk follows results filed as active; i = inactive; ? = inconclusive; · = not tested or not shown; [ ] = dose if it differs, or a comment. Unless noted, calls come from the whole dose curve; as a rule, active = well fitted curve in the direction sought with a large enough effect; inconclusive = small, poorly fitted or top-dose-only effect, or another doubt; inactive = no such curve, though single readings can be large; an effect the other way counts as inactive or inconclusive. Unless noted, % is set by controls: 0 for no effect and ±100 for the full control effect.

SMILES | ELG1 DNA repair | HT1080 IDH1KD tx | HT1080-NT tox | TDP1 cell noCPT | TDP1 cell CPT | IL1B secr inh
CCc1nc2c(OCc3ccccc3)cccn2c1N(C)C(=O)C(C)C | · | 13.9% | 12.5% | ? | ? | 213.4
Cc1cccc(C)c1N1C(=O)CC(Sc2ccccc2N)C1=O (stereo unspecified) | · | -3.8% | -4.9% | ? | ? | 15.2
CC(=O)c1ccc(N2CCN(C(=O)/C=C/c3ccc(S(=O)(=O)NCc4ccco4)cc3)CC2)cc1 | 7.3µM* | -23.6% | 1.2% | 20.6µM* | 20.6µM* | 1.3
Cc1cccc(Cn2c(C(C)(C)C)cc3cccnc32)c1 | -15.1% | ? | ? | 20.6µM* | ? | -23.3
COc1ccc2sc(C)[n+](C)c2c1 | -18.8% | 10.5% | 17.0% | 18.4µM* | ? | -13.5
CC(=O)c1cc(-c2ccccc2)n(CCC(=O)NC2CCCCCCC2)c1C | -30.1% | -27.0% | ? | 23.1µM* | ? | -24.3
O=C(COc1ccccc1/C=C\c1[nH]c(=O)[nH]c(=O)c1[N+](=O)[O-])Nc1ccccc1 | ? | 9.6% | 0.3% | -12.2% | -3.8% | -14.5
O=C(COC(=O)c1ccc(NC(=O)C2CC=CCC2C(=O)O)cc1)c1ccccc1 (stereo unspecified) | -7.7% | 0.6% | 0.1% | 9.0% | 15.2% | 26.7
FC(F)(F)c1cnc(NNC(=S)Nc2cccnc2)c(Cl)c1 | ? | -28.4% | -15.0% | 20.6µM* | ? | 41.2
O=C(NC(c1ccc(-c2ccccc2)cc1)c1cnccn1)C1CCN(CCN2C(=O)c3ccccc3C2=O)CC1 (stereo unspecified) | · | -9.4% | -3.5% | 23.1µM* | 23.1µM* | -1.4
CC1=NN(C(=O)c2ccccc2Cl)C(O)(c2cccnc2)C1 (stereo unspecified) | 1.8% | 7.1% | 11.9% | 5.8µM* | ? | -7.1
CCN(CC)C(=O)CC(c1ccc(N(C)C)cc1)c1c(O)cc(OC)cc1OC (stereo unspecified) | 0.0% | 0.3% | 2.3% | -9.7% | ? | -20.8
CNS(=O)(=O)c1cn(CC(=O)N2CCN(c3ccccc3OC)CC2)cc1S(=O)(=O)NC | · | · | · | -10.6% | -5.5% | ·
Cc1cc(C)c2cc(CN(CCO)C(=O)Nc3ccc(F)cc3)c(=O)[nH]c2c1 | ? | 2.3% | -2.9% | -10.5% | -27.3% | ·
C[C@H](NC(=O)c1cccc([N+](=O)[O-])c1)C(=O)OCC(=O)c1ccccc1Br | 27.0% | -7.6% | -5.3% | 2.3% | -23.0% | 1.8
CSc1nc2nc3c(c(=O)n2[nH]1)CN(Cc1ccccc1)CC3 | -3.0% | -11.8% | -5.0% | ? | 25.9µM* | -0.2
COc1ccc(CCN2C(=O)N(c3ccccc3)C(=O)C2CC(=O)Nc2ccccc2)cc1 (stereo unspecified) | · | · | · | 25.9µM* | ? | ·
COc1ccc(Nc2nc(-c3ccccc3)nc3ccccc23)cc1 | 20.6µM* | ? | ? | ? | ? | -94.9*
Cc1cc(N(C)/N=C/c2ccccc2O)nc(-c2ccccc2O)n1 | -16.6% | 20.9% | 5.8% | 4.11µM* | 5.8µM* | 30.1
C/C(=N\NC(=S)Nc1cc(S(=O)(=O)N2CCOCC2)ccc1Cl)c1ccccc1F | ? | ? | -17.4% | 2.31µM* | 3.26µM* | 0.0
COc1cccc(CN(C)C(=O)CSC(C)C(=O)Nc2cc(C)on2)c1OC (stereo unspecified) | -3.0% | 0.3% | -1.6% | -5.4% | -4.7% | 9.0
CSc1ccc(CN2C(=O)C(C)Oc3c(C(C)=O)cccc32)cc1 (stereo unspecified) | · | 10.7% | -9.1% | ? | ? | -0.5
CCn1cc(CN2Cc3ccccc3OC(c3ccccc3OC)C2)c(C)n1 (stereo unspecified) | · | · | · | ? | -7.8%[9.04 µM] | ·
CN(C)C(=O)C[C@@H]1C=C[C@@H](NC(=O)C2CCC2)[C@@H](CO)O1 | · | 17.2% | 23.3% | 8.4% | -4.2% | -6.4
CC(=O)c1c(C)nn(CC(O)COc2ccc3c(c2)CCC3)c1C (stereo unspecified) | ? | -12.7% | ? | 15.8µM* | ? | ?
SMILES | ELG1 DNA repair | HT1080 IDH1KD tx | HT1080-NT tox | TDP1 cell noCPT | TDP1 cell CPT | IL1B secr inh
C#Cc1ccc([C@H]2C=C(C(=O)Nc3ccccc3)O[C@@H](OCc3ccc(CO)cc3)C2)cc1 | -14.1% | -15.3% | ? | ? | ? | -57.2*
CCOP(=O)(c1ccccc1)c1nc(-c2ccccc2Cl)oc1N1CCCCC1 (stereo unspecified) | ? | ? | ? | ? | ? | -67.4*
Cc1ccsc1CN1CCc2nnc(CCNC(=O)c3ccc(F)cc3)n2CC1 | · | · | · | -9.7% | 5.0% | ·
COc1ccc2[nH]c3c(c2c1)CCN1C(=O)N([C@@H](C)C(=O)NCc2c(F)cccc2Cl)C(=O)[C@]31C | -23.8% | -1.0% | -4.5% | ? | 18.4µM* | -7.8
Cc1ccc(OCC(O)CN2CCN(CC(O)COC(C)C)CC2)c(C(C)(C)C)c1 (stereo unspecified) | -2.6% | ? | ? | ? | ? | -24.7
Cn1nccc1C(=O)Nc1ccc(OC(=O)c2ccnn2C)cc1 | 23.1µM* | 0.3% | 7.5% | -20.2% | -26.3% | 11.9
O=C(c1ccc(Cl)c(S(=O)(=O)NCc2ccco2)c1)N1CCN(c2ccc(F)cc2)CC1 | ? | -16.9% | -15.0% | 23.1µM* | 16.4µM* | -2.2
O=C(CSc1nc2cc(Cl)ccc2s1)Nc1cccc(S(=O)(=O)N2CCOCC2)c1 | ? | -12.6% | -6.3% | 20.6µM* | ? | 28.4
Cc1n[nH]c(C)c1S(=O)(=O)N(CC(=O)Nc1ccc(C(F)(F)F)cc1)c1ccc(C(C)C)cc1 | · | · | · | ? | 14.6µM* | ·
